Measured values reported in PubChem BioAssay (EPA / NIEHS).
Where “and” joins values, the source holds several entries; their conditions need not be identical. Identical values can stand only once. Records with an inconclusive call do not appear. Calls of active or inactive are those of the source. Rule for the calls: active = hit-call score of the fitted dose curve at least 0.9, where 1 is the maximum; inconclusive = response in the unintended direction; inactive = score below 0.9.

Assays:
[1] = molecular target: human Orphanin, Opioid Related Nociceptin Receptor 1 (ORL1), OPRL1 (gene 4987) (UniProt P41146); assay: NVS_GPCR_hORL1: NovaScreen (NVS) G Protein-Coupled Receptor Assay for human Orphanin, Opioid Related Nociceptin Receptor 1 (ORL1) (AID 2283283)
Chain of human Orphanin, Opioid Related Nociceptin Receptor 1 (ORL1), OPRL1 (gene 4987) (P41146 whole entry, looked up): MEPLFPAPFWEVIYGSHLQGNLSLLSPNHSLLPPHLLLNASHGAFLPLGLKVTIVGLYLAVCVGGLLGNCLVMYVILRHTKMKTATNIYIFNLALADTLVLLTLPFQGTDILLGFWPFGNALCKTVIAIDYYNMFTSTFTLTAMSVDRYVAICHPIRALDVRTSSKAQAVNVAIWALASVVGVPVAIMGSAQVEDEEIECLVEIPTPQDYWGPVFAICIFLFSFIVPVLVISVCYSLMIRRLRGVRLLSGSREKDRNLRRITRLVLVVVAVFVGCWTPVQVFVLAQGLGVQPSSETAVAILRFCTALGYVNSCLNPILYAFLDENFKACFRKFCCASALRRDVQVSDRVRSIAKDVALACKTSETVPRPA
In short: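 Cell-free binding using HEK293-derived receptor protein: radioligand displacement measured by filter scintillation 1 hour after dosing. Primary testing at 25 uM in duplicate, followed by singleton concentration series up to 50 uM; DMSO served as negative control.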

[2] = molecular target: Muscarinic acetylcholine receptor M5 (Homo sapiens) (UniProt P08912); assay: NVS_GPCR_hM5: NovaScreen (NVS) G Protein-Coupled Receptor Assay for human Muscarinic, M5 Receptor (AID 2283275)
Chain of Muscarinic acetylcholine receptor M5 (Homo sapiens) (P08912 whole entry, looked up): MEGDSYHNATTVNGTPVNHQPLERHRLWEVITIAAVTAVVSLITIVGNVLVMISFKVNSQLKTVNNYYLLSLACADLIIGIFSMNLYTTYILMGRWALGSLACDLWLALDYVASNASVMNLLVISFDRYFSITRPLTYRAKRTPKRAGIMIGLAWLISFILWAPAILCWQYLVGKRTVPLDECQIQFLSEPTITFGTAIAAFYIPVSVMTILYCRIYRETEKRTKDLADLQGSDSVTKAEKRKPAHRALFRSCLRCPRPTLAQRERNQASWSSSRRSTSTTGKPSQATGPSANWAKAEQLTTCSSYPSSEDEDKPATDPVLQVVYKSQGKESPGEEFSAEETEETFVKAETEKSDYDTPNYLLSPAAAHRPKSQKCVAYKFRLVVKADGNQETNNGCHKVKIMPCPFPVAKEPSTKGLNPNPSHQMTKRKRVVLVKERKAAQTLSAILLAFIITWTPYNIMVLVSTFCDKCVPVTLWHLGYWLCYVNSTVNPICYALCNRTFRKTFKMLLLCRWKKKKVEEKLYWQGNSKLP
In short: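 Chemicals passing a primary duplicate screen at 25 uM were run as singleton concentration series, maximum 50 uM. Displacement of a specific radioligand from CHO-extracted receptor was read by filter scintillation after 1 h, relative to DMSO.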

[3] = molecular target: rat Serotonin, 5-Hydroxytryptamine Receptor 1 (5HT1), Non-Selective Binding, Htr1a (gene 24473) (UniProt P19327); assay: NVS_GPCR_r5HT1_NonSelective: NovaScreen (NVS) G Protein-Coupled Receptor Assay for rat Serotonin, 5-Hydroxytryptamine Receptor 1 (5HT1), Non-Selective Binding (AID 2283286)
Chain of rat Serotonin, 5-Hydroxytryptamine Receptor 1 (5HT1), Non-Selective Binding, Htr1a (gene 24473) (P19327 whole entry, looked up): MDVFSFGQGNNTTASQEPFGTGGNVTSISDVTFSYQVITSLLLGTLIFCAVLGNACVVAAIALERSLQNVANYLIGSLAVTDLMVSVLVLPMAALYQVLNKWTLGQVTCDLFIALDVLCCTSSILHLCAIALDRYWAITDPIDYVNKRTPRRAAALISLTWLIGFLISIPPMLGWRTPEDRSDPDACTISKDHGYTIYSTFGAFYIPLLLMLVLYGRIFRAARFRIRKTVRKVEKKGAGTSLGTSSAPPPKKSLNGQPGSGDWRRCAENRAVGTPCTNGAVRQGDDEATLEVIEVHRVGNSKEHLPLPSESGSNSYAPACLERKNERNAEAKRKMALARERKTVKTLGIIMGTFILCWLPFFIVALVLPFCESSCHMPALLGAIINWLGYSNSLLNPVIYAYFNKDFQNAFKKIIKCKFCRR
In short: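 Binding of a radioligand to rat cortex membranes is read by filtration and scintillation counting after 1 h. Compounds were screened at 25 uM in duplicate. Actives were then titrated to a top of 50 uM. DMSO is the baseline.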

[4] = test system: 5-hydroxytryptamine receptor 2C (pig); assay: NVS_GPCR_p5HT2C: NovaScreen (NVS) G Protein-Coupled Receptor Assay for pig Serotonin, 5-Hydroxytryptamine Receptor 2C (5HT2C) (AID 2283288)
In short: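 Radioligand displacement on membranes from pig choroid plexus, detected by filter scintillation counting after 1 h. Tested first at a single 25 uM in duplicate, then in concentration-response for actives; DMSO served as baseline.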

[5] = molecular target: rat Adrenergic, Alpha 1, Non-selective Receptor (Adra1), Adra1a (gene 29412) (UniProt P43140); assay: NVS_GPCR_rAdra1_NonSelective: NovaScreen (NVS) G Protein-Coupled Receptor Assay for rat Adrenergic, Alpha 1, Non-selective Receptor (Adra1) (AID 2283289)
Chain of rat Adrenergic, Alpha 1, Non-selective Receptor (Adra1), Adra1a (gene 29412) (P43140 whole entry, looked up): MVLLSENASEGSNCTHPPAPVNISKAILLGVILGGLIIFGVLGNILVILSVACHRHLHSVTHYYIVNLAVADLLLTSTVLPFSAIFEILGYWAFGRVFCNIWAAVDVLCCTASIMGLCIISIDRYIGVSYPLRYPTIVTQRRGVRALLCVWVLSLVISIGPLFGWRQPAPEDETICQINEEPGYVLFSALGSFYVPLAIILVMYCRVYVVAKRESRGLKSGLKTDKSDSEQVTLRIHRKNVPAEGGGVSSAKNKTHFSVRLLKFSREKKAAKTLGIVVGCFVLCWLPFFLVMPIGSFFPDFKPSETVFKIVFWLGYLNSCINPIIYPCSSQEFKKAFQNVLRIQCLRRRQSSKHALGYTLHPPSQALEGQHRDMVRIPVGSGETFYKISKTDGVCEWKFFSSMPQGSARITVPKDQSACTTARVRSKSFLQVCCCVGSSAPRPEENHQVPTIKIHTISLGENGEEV
In short: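 Chemicals first screened in duplicate at 25 uM, then actives tested in concentration series up to 50 uM. Binding measured as displacement of radioligand from rat forebrain membrane receptors, 1 h, filtration with scintillation readout; DMSO baseline.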

[6] = molecular target: rat Serotonin, 5-Hydroxytryptamine Receptor (5HT), Non-Selective Binding, Htr1a (gene 24473) (UniProt P19327); assay: NVS_GPCR_r5HT_NonSelective: NovaScreen (NVS) G Protein-Coupled Receptor Assay for rat Serotonin, 5-Hydroxytryptamine Receptor (5HT), Non-Selective Binding (AID 2283295)
Chain of rat Serotonin, 5-Hydroxytryptamine Receptor (5HT), Non-Selective Binding, Htr1a (gene 24473) (P19327 whole entry, looked up): as the sequence (P19327 whole entry, looked up) above
In short: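 Rat cortex membrane preparation incubated 1 h with radioligand and test chemical; bound radioactivity counted after filtration. Screening began in duplicate at 25 uM with concentration-series follow-up; fitting relative to DMSO.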

[7] = molecular target: human Neurokinin, NK2 Receptor, TACR2 (gene 6865) (UniProt P21452); assay: NVS_GPCR_hNK2: NovaScreen (NVS) G Protein-Coupled Receptor Assay for human Neurokinin, NK2 Receptor (AID 2283278);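 note: actives reduce bound radioligand signal relative to DMSO baseline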
Chain of human Neurokinin, NK2 Receptor, TACR2 (gene 6865) (P21452 whole entry, looked up): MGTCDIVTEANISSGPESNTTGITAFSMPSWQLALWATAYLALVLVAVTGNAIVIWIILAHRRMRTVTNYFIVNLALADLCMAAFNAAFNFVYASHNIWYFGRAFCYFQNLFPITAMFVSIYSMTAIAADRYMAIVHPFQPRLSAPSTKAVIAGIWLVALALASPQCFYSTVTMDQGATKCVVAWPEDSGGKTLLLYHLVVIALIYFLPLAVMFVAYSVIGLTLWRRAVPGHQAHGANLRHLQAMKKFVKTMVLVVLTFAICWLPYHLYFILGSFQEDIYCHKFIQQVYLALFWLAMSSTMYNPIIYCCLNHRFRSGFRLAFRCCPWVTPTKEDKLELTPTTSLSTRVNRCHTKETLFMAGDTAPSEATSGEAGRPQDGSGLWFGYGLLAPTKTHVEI
In short: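 Radioligand binding on membranes from CHO cells expressing receptor, filter-based scintillation read 4 h after dosing. Initial duplicate screen at 25 uM, actives in concentration series; loss of signal versus DMSO.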

[8] = molecular target: human Opioid Receptor Mu (Opiate Mu), OPRM1 (gene 4988) (UniProt P35372); assay: NVS_GPCR_hOpiate_mu: NovaScreen (NVS) G Protein-Coupled Receptor Assay for human Opioid Receptor Mu (Opiate Mu) (AID 2283290);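 note: hits lower bound tracer signal versus DMSO meaning displacement of the ligand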
Chain of human Opioid Receptor Mu (Opiate Mu), OPRM1 (gene 4988) (P35372 whole entry, looked up): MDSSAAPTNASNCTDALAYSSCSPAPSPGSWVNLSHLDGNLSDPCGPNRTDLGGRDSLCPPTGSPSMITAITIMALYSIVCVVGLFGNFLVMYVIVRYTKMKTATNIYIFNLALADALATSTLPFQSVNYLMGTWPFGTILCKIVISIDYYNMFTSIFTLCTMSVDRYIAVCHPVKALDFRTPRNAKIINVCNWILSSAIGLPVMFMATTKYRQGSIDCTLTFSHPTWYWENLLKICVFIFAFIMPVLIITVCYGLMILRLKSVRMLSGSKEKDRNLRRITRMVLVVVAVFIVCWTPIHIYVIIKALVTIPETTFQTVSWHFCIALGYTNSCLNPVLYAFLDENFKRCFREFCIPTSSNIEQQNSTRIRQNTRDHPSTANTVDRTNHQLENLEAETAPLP
In short: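 Radioligand displacement binding on membranes from CHO cells expressing the receptor, 2.5 h after dosing, filter-based scintillation counting; loss of signal vs DMSO baseline. Screened in duplicate at 25 uM, actives then run in concentration series.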

[9] = test system: rabbit Platelet Activating Factor Receptor (PAF), gene 100354046; assay: NVS_GPCR_rabPAF: NovaScreen (NVS) G Protein-Coupled Receptor Assay for rabbit Platelet Activating Factor Receptor (PAF) (AID 2283287)
In short: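 Rabbit platelet membrane preparation; radioligand displacement read by filter-based scintillation counting 1 h after dosing, loss of signal versus DMSO. Primary screen in duplicate at 25 uM, actives followed up in concentration series.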

[10] = molecular target: guinea pig Serotonin, 5-Hydroxytryptamine Receptor 4 (5HT4), HTR4 (gene 100135548) (UniProt O70528); assay: NVS_GPCR_g5HT4: NovaScreen (NVS) G Protein-Coupled Receptor Assay for guinea pig Serotonin, 5-Hydroxytryptamine Receptor 4 (5HT4) (AID 2283294)
Chain of guinea pig Serotonin, 5-Hydroxytryptamine Receptor 4 (5HT4), HTR4 (gene 100135548) (O70528 whole entry, looked up): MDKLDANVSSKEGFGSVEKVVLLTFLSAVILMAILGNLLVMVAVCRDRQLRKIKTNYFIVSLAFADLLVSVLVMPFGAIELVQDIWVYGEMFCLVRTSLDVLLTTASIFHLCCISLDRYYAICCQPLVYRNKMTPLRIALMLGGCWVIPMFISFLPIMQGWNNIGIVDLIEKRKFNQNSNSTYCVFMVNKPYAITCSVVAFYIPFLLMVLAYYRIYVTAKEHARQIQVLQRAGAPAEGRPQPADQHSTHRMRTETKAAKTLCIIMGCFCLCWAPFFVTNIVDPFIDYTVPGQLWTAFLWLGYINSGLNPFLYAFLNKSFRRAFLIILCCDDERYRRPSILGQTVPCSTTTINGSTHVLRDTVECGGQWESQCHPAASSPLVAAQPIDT
In short: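 Compounds first screened in duplicate at 25 uM, actives followed up in concentration series. Binding measured as displacement of specific radioligand from guinea pig striatal membranes, 1 h, filter-based scintillation read-out versus DMSO baseline.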

[11] = molecular target: rat Adrenergic, Alpha 1A Receptor (Adra1A), Adra1a (gene 29412) (UniProt P43140); assay: NVS_GPCR_rAdra1A: NovaScreen (NVS) G Protein-Coupled Receptor Assay for rat Adrenergic, Alpha 1A Receptor (Adra1A) (AID 2283296)
Chain of rat Adrenergic, Alpha 1A Receptor (Adra1A), Adra1a (gene 29412) (P43140 whole entry, looked up): as the sequence (P43140 whole entry, looked up) above
In short: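 Filter radiodetection after 1 h competitive binding on CEC-pretreated rat cortical membranes. Duplicate single-point screening at 25 uM; active chemicals retested across concentration series.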

[12] = test system: rat Adrenergic, Alpha 1B Receptor (Adra1B), gene 24173; assay: NVS_GPCR_rAdra1B: NovaScreen (NVS) G Protein-Coupled Receptor Assay for rat Adrenergic, Alpha 1B Receptor (Adra1B) (AID 2283297)
In short: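 Filter-binding radioligand competition on membranes from rat liver, read after 1 h by scintillation counting. Single-concentration duplicate screen at 25 uM, followed by concentration-response on actives, normalised to DMSO.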

[13] = molecular target: guinea pig Bradykinin Receptor B2 (BK2), BDKRB2 (gene 100135486) (UniProt O70526); assay: NVS_GPCR_gBK2: NovaScreen (NVS) G Protein-Coupled Receptor Assay for guinea pig Bradykinin Receptor B2 (BK2) (AID 2283292)
Chain of guinea pig Bradykinin Receptor B2 (BK2), BDKRB2 (gene 100135486) (O70526 whole entry, looked up): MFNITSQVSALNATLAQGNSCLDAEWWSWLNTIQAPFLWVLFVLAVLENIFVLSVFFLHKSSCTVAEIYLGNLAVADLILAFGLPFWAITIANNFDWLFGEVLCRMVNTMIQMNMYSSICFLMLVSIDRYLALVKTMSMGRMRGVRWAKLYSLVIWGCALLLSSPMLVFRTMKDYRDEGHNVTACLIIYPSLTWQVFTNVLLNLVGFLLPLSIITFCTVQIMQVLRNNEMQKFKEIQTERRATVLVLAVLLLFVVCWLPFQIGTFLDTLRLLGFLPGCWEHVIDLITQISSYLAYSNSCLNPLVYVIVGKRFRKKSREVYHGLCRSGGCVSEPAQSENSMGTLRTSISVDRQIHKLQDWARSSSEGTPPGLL
In short: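 Guinea pig ileum membrane preparation incubated 1 h with radioligand and test chemical; bound counts measured after filtration. Primary duplicate screening at 25 uM, then singleton concentration series with a 50 uM top dose; DMSO as baseline.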

[14] = molecular target: mouse Cholecystokinin, CCK1 Receptor (CCKA), Cckar (gene 12425) (UniProt O08786); assay: NVS_GPCR_mCCKAPeripheral: NovaScreen (NVS) G Protein-Coupled Receptor Assay for mouse Cholecystokinin, CCK1 Receptor (CCKA) (AID 2283285)
Chain of mouse Cholecystokinin, CCK1 Receptor (CCKA), Cckar (gene 12425) (O08786 whole entry, looked up): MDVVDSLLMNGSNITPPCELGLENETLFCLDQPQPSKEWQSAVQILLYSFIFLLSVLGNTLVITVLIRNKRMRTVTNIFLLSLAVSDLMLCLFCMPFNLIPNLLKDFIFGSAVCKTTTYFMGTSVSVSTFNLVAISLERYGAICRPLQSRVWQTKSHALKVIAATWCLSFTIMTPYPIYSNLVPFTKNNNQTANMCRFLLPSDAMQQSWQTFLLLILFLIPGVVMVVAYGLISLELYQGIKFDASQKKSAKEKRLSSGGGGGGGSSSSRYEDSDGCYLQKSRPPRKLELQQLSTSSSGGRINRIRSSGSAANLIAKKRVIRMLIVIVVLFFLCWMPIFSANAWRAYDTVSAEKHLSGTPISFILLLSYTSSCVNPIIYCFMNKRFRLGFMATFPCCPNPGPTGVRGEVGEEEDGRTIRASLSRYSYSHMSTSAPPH
In short: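 Chemicals were first screened in duplicate at 25 uM, with those meeting threshold (e.g., 30% inhibition) retested in singleton concentration series to 50 uM maximum. Binding of radioligand to mouse pancreatic membranes was read after 2 h by filtration and scintillation counting.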

[15] = molecular target: human Neuropeptide Receptor Y1 (NPY1), NPY1R (gene 4886) (UniProt P25929); assay: NVS_GPCR_hNPY1: NovaScreen (NVS) G Protein-Coupled Receptor Assay for human Neuropeptide Receptor Y1 (NPY1) (AID 2283276)
In short: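 Displacement of specific radioligand from NPY1 receptor of SK-N-MC origin, read by filtration and scintillation after 1 h. Compounds first tested at 25 uM in duplicate, then actives in concentration series; signal loss relative to DMSO.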

[16] = molecular target: Neuropeptide Y receptor type 2 (Homo sapiens) (UniProt P49146); assay: NVS_GPCR_hNPY2: NovaScreen (NVS) G Protein-Coupled Receptor Assay for human Neuropeptide Receptor Y2 (NPY2) (AID 2283277)
In short: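 Chemicals were first tested in duplicate at 25 uM, then actives in singleton concentration series to 50 uM. Tracer binding to SK-N-MC-derived protein measured cell-free after 1 h via filter scintillation; signal loss relative to DMSO.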

[17] = molecular target: human Opioid Receptor Delta 1 (Opiate D1), OPRD1 (gene 4985) (UniProt P41143); assay: NVS_GPCR_hOpiate_D1: NovaScreen (NVS) G Protein-Coupled Receptor Assay for human Opioid Receptor Delta 1 (Opiate D1) (AID 2283280)
In short: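 Membrane preparations from CHO cells bearing the human receptor were incubated 1 h with test chemical, and bound radioligand was counted after filtration. Actives from 25 uM duplicate screening were retested in concentration-response.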

[18] = molecular target: mouse Cholecystokinin, CCK2 Receptor (CCKB), Cckbr (gene 12426) (UniProt P56481); assay: NVS_GPCR_mCKKBCentral: NovaScreen (NVS) G Protein-Coupled Receptor Assay for mouse Cholecystokinin, CCK2 Receptor (CCKB) (AID 2283293)
In short: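 Mouse forebrain membrane preparation incubated 2 h with chemical and radioligand; bound radioactivity counted after filtration. Single-concentration duplicate screen at 25 uM, then concentration series to 50 uM max for hits, DMSO as baseline.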

Measured: AC50

Clc1ccc(C2(Cn3cncn3)CC(Br)CO2)c(Cl)c1 (stereo not given)
inactive: [1]

CCC(=O)C(CC(C)N(C)C)(c1ccccc1)c1ccccc1 (stereo not given)
active: [2] 4.57 µM | [4] 1.91 µM | [5] 18.1 µM | [6] 7.26 µM
inactive: [3]

CC(C)(C)c1cc(O)ccc1O
active: [7] 16.3 µM
inactive: [8]

CCN1CCC2(CC1)COc1cc3c(cc12)N(C(=O)c1ccc(-c2ccc(-c4nnc(C)o4)cc2C)cc1)CC3
active: [2] 2.03 µM | [9] 12.5 µM | [5] 11.9 µM | [10] 2.96 µM | [6] 23.4 µM | [11] 16.4 µM | [12] 10.9 µM
inactive: [3]

ClC1=C(Cl)[C@]2(Cl)[C@H]3[C@H]([C@H]4C=C[C@H]3C4)[C@@]1(Cl)C2(Cl)Cl
inactive: [8]

COP(=S)(OC)Oc1ccc(S(=O)(=O)N(C)C)cc1
inactive: [7]

O=C(Nc1ccc2[nH]ccc2c1)c1cc2cc(F)ccc2n1Cc1cccc(F)c1
inactive: [2] | [8] | [13]

O=C1C2(Cl)C3(Cl)C4(Cl)C(Cl)(Cl)C5(Cl)C3(Cl)C1(Cl)C5(Cl)C24Cl (stereo not given)
active: [8] 1.63 µM and 2.66 µM and 1.08 µM
inactive: [14]

C=C(C)C(=O)[O][Sn]([CH2]CCC)([CH2]CCC)[CH2]CCC
active: [2] 1.23 µM | [15] 1.14 µM | [16] 14.8 µM | [7] 0.977 µM | [17] 0.761 µM | [1] 1.39 µM | [14] 0.281 µM | [3] 18 µM | [9] 6.61 µM | [5] 6.86 µM | [8] 653 nM | [13] 12 µM | [18] 2.88 µM | [10] 2.78 µM | [6] 13.8 µM | [11] 13 µM | [12] 4.59 µM
